Screening data (PubChem)
PI4K2A inh: inhibitors of human PI4K2A. Q9BTU6. purified PI4K2A, ADP-Glo luminescence, 1 h; hits give low values. activity change, negative = inhibition, % at 76.9 µM. 420,000 tested, 0.13% active. AID 1346378; in the data active = activity change below about -50%; inconclusive = mostly about -30% to -49%
Target sequence (Q9BTU6 whole entry, looked up): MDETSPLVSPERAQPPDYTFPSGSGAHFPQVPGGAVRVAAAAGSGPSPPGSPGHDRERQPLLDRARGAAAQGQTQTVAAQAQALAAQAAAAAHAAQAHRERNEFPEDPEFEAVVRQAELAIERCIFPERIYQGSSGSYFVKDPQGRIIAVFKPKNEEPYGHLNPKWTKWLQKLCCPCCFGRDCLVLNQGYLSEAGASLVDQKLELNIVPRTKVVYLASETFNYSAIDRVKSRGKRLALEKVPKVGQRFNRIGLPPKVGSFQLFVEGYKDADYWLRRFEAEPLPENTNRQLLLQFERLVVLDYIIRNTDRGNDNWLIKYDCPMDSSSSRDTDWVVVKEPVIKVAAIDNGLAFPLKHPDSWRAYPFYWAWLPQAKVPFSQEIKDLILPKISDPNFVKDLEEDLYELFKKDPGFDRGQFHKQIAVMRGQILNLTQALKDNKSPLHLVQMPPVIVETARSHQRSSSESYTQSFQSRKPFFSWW
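PI4K2A activity was measured by ADP-Glo luminescence: enzyme (4 ug/mL stock) and phosphatidylinositol (1.2 mM stock) in Tris pH 7.5/MgCl2/EGTA/Triton X-100 buffer were reacted with ATP (300 microM stock) for one hour at ambient temperature.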
Pin1 inh: human Pin1 inhibition; Q13526; Pin1 FP peptide displacement, HiFluor488, 10 min; Potency, µM (titrated, usually from 115 µM), actives largely listed as inhibitors; 390,000 tested, 0.009% active; AID 504891; active = well fitted inhibition curve with a large enough effect in the polarisation, with a control signal flat, not every such curve was filed as active; inconclusive = small, poorly fitted or top-dose-only effect, or effect the other way, or a change in a side signal; inactive = no such curve, though single readings can be large or run the other way; the % refers to the polarisation
Target sequence (Q13526 whole entry, looked up): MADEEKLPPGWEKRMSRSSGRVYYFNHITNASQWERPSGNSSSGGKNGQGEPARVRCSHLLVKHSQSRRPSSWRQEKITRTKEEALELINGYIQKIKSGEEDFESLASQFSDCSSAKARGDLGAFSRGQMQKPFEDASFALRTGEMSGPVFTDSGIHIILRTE
Tb PFK block: blocks T. brucei phosphofructokinase; T. brucei PFK, ADP-Glo luminescence; 330,000 tested, 0.17% active; O15648; Potency, µM (titrated, usually from 57.5 µM), hits mostly inhibitors; also: nearly all actives have a fitted effect of over 60% in size
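ADP-Glo luminescence quantified ADP after 45 min at room temperature, with 1.25 nM T. brucei PFK, 0.1 mM ATP and 0.5 mM fructose-6-phosphate in pH 8.0 TEA buffer. qHTS titrations up to 57 µM; curves classified by quality.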
Tb PGK inh: blocks T. brucei phosphoglycerate kinase | 380,000 tested, 0.043% active | AID 602233 | Potency, µM (doses to about 57.5 µM), actives largely listed as inhibitors | PGK/GAPDH coupled, Kinase-Glo luminescence, 60 min | P07378; also: nearly all actives have a fitted effect of over 60% in size
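Luminescent ATP detection (Kinase-Glo Plus) follows a 60-minute room-temperature incubation, with wells lacking PGK as controls. Buffer: 100 mM TEA (pH 7.6), 5 mM MgCl2, 0.01% Tween-20. Coupling enzyme GAPDH (100 nM final) supplies unstable 1,3-BPG in-well.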
PI5P4Ka inh: inhibitors of human PI5P4K alpha | PI5P4Kalpha enzyme, ADP-Glo luminescence, 60 min; hits give low values | P48426 | AID 652105 | 330,000 tested, 1.2% active | max response, %; active = max response of -50% or lower; inconclusive = between -30% and -50%; inactive = -30% or higher; also: value at the top dose of about 77 µM
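Quantitative HTS of the MLSMR library against PI5P4Kalpha with substrate. ATP added last at 5 microM final; room temperature, 60 minutes. Remaining ATP depleted, ADP converted and read as luminescence.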
Numbers stand for hits; 0 = inactive; ? = inconclusive; - = no result given. Shown is part of a subset that was picked to be rich in hits. Unless noted, calls follow the shape of the dose curve; as a rule, active = well fitted curve in the direction sought with a large enough effect; inconclusive = small, poorly fitted or top-dose-only effect, or another doubt; inactive = no such curve, though single readings can be large; an effect the other way counts as inactive or inconclusive.

SMILES	PI4K2A inh	Pin1 inh	Tb PFK block	Tb PGK inh	PI5P4Ka inh
Cc1ccc2nc(N3C(=O)C(O)=C(C(=O)c4ccc(C)o4)C3c3cccc(O)c3)sc2c1 (stereo not drawn)	0	?	0	0	-58.3
O=C(NC1CCCCN(Cc2ccc(OC(F)(F)F)cc2)C1=O)c1ccc(F)c(F)c1 (stereo not drawn)	0	-	-	-	-
O=C(O)CSc1ncnc2scc(-c3ccccc3)c12	0	0	0	0	-76.5
COc1ccc(N2C3=C(CC4=C2CC(C)(C)CC4=O)C(=O)CC(C)(C)C3)cc1	0	0	0	0	-
C=C(C)c1cc2c(s1)c1cnn(Cc3ccccc3F)c(=O)c1n2C	-	0	-	-	-
COc1ccccc1N=c1oc2cc(O)ccc2cc1C(N)=O	-52	0	0	0	-71
CC(=O)Nc1cccc(C(=O)NNC(=O)c2ccc(NS(=O)(=O)c3cccs3)cc2)c1	0	-	-	0	0
COc1cc(/C=C2\SC(=O)N(c3cccc(Cl)c3)C2=O)cc([N+](=O)[O-])c1O	0	-	0	?	-81
CCCCOC(=O)CCCCCCCCC(=O)OCCCC	0	-	-	-	-
Nc1c(/C=C2/C=CC(=O)C(O)=C2)c(=O)nc2sc(CC(=O)N3CCOCC3)nn12	0	0	-	?	?
Cc1ccc(C(=O)OCc2nc3ccsc3c(=O)[nH]2)o1	0	0	0	0	0
COC(=O)/C=C\C(=O)OC	0	-	-	-	-
O=C(Nc1ccc(-c2n[nH]c(=S)o2)cc1)c1ccccc1	0	0	0	-	-63
CN(C)C(=O)CSc1ncnc2scc(-c3ccccc3)c12	0	0	0	0	0
Cc1ccc(-n2c(O)c(C=Nc3ccccc3-c3n[nH]c(=S)[nH]c3=O)c3ccccc3c2=O)c(C)c1	0	-	0	0	0
O=[N+]([O-])c1ccc(N/N=C/c2ccccc2)c(F)c1	0	0	0	0	0
O=C(Cn1ncc(Cl)c(Cl)c1=O)NC(=O)NC1CCCCC1	0	0	0	0	-50
COc1ccccc1OC(=O)c1cc2ccccc2oc1=O	0	0	0	0	0
COC(=O)CCC(=O)OC1(C)C(=O)C2=CN(c3ccc(OC)cc3)C(c3ccc(OC)cc3)=CC2=C(Br)C1=O (stereo not drawn)	0	0	-	0	?
O=C(CNC(=O)c1ccc(-c2ccccc2)cc1)OC(C(=O)Nc1cc(C(F)(F)F)ccc1Cl)c1ccccc1 (stereo not drawn)	-	0	-	-	-
Nc1nonc1-c1nc2ccccc2n1CC(=O)N/N=C/c1ccc(-c2cccc(C(=O)O)c2)o1	0	0	0	?	-60
C=CCN1CCN(C(c2ccccc2)c2nnnn2CCC(C)C)CC1 (stereo not drawn)	0	0	0	0	-58.9
COc1cccc(C2c3c(ncn(-c4cccc(C)c4)c3=N)Oc3ccc4ccccc4c32)c1 (stereo not drawn)	-	0	-	-	-
CC(C)c1ccc(S(=O)(=O)/N=C2\C=C(NS(=O)(=O)c3ccccc3)C(=O)c3ccccc32)cc1	0	0	?	0	-67.8
Oc1ccc(/C=N/Nc2ccc(Cl)nn2)c(O)c1O	0	?	0	0	-70.6
SMILES	PI4K2A inh	Pin1 inh	Tb PFK block	Tb PGK inh	PI5P4Ka inh
O=S1(=O)N=C(Sc2cccc3cccnc23)c2ccccc21	-	0	-	-	-
Cc1oc(=O)oc1COC(=O)[C@@H]1N2C(=O)[C@@H](NC(=O)[C@H](N)c3ccccc3)[C@H]2SC1(C)C	0	-	-	-	-
COc1ccc(/C=C2/SC(=S)N(c3ccc(S(=O)(=O)Nc4nccs4)cc3)C2=O)cc1	0	0	?	0	-67.3
Cc1cc(/C=C2\C(=N)N3N=C(c4ccco4)SC3=NC2=O)c(C)n1Cc1ccccc1	0	0	0	0	-62
CC(=O)c1ccc(Sc2nnnn2-c2ccccc2)c([N+](=O)[O-])c1	0	0	0	0	0
Cc1nnc(SCC(=O)Nc2sc3c(c2C#N)CCCC3)[nH]c1=O	0	0	0	0	-52
CCCCCCCCCCCCCCCCCCNc1ccn(C2OC(COP(=O)(O)OCC3OC(n4cc(F)c(=O)[nH]c4=O)CC3O)C(O)C2O)c(=O)n1 (stereo not drawn)	0	-	-	?	-69
Cc1cc(N)n2nc(-c3ccccc3)cc2n1	-54	0	0	?	0
Cc1ccc(NC(=S)NNc2ccc([N+](=O)[O-])cc2S(=O)(=O)Nc2ccccc2C(=O)O)cc1C	0	?	0	0	-73
COc1cccc(C(=O)Nc2ccc(C(=O)O)cc2)c1	-64	0	0	?	0
Cc1cc2c(s1)c1cnn(Cc3cccc(C)c3F)c(=O)c1n2C	-	0	-	-	-
CCCCn1c(=S)[nH]c2c(=O)n(C)c(=O)n(C)c21	0	-	-	0	-73
CCOc1cc([N+](=O)[O-])cc(/C=C2/NC(=O)N(Cc3ccccc3F)C2=O)c1O	0	?	0	0	-77.2
O=C(CNC(=O)c1cccc(Cl)c1)OC(C(=O)Nc1cc(C(F)(F)F)ccc1Cl)c1ccccc1 (stereo not drawn)	-	0	-	-	-
O=C(Nc1cccc(N=Cc2cc(Br)cc(Br)c2O)c1)c1ccco1	0	?	0	0	-59
O=C1S/C(=C\C=C\c2ccco2)C(=O)N1c1ccc(O)cc1	0	?	?	0	-87
CN(C)c1ccc(/C=C/c2ccc3ccccc3[n+]2C)cc1	?	0	0	0	?
CC(C)CSC1=NSC2=NC(=O)/C(=C\c3coc4ccccc4c3=O)C(=N)N12	0	?	0	0	?
c1nc(SSc2ncnc3nc[nH]c23)c2[nH]cnc2n1	0	0	-	0	-80
CC(Cc1ccc(O)c(O)c1)C(C)Cc1ccc(O)c(O)c1 (stereo not drawn)	0	?	-	0	-81.6
COc1cc(F)c(S(=O)(=O)N2CCN(S(=O)(=O)c3ccc(N)cc3)CC2)c(F)c1	-	0	-	-	-
O=C(O)CSc1ccc(NC(=O)Nc2ccccc2F)cc1	-53.8	0	0	0	?
O=C(O)c1cc(N2C(=O)C=CC2=O)cc(N2C(=O)C=CC2=O)c1	0	-	-	?	-77.7
Nc1c(Br)cc2c([nH]c(=O)c3ccccc32)c1Br	0	?	-	0	-66
CC1(C)CC[C@]2(C(=O)O)CC[C@]3(C)C(=CC[C@@H]4[C@@]5(C)CC[C@H](O[C@@H]6O[C@H](C(=O)O)[C@@H](O)[C@H](O[C@@H]7OC[C@H](O)[C@H](O)[C@H]7O)[C@H]6O)C(C)(C)[C@@H]5CC[C@]43C)[C@@H]2C1	0	-	?	0	-65
COc1ccc(C(=O)N(Cc2ccccc2)Cc2ccccc2)cc1COc1ccc(NC(C)=O)cc1	-	0	-	-	-
CN(C)c1ccc(Cc2cc3c(O)ccc(O)c3cc(Cc3ccc(N(C)C)cc3)c2=O)cc1	-56.4	-	-	0	-84.4
CN1C(=O)/C(=C/c2coc3ccc(O)cc3c2=O)SC1=S	0	0	0	0	0
O=C1CC(SC(=S)C2CCCC2=O)C(=O)N1 (stereo not drawn)	0	-	-	?	-80.1
N=C1/C(=C/c2coc3ccccc3c2=O)C(=O)N=C2SC(c3ccco3)=NN12	0	?	0	0	-78
